The results in this text go back to the antibiotic and cytotoxicity screens of Wong et al. (2023).

The whole screen tested about 39,000 compounds, of which about 3,300 (8.5%) were called active. Only a selection was taken, and actives are over-represented in it overall.

This assay deals with HepG2. Nature of the assay: cytotoxicity call (relative viability < 0.9). The following applies: 10 µM.
As to `C[C@@H]1CN([C@@H](C)CO)C(=O)c2cc(NC(=O)Cn3cnnn3)ccc2O[C@@H]1CN(C)Cc1ccc(Oc2ccccc2)cc1`, the cytotoxicity call was “inactive”.

With `C[C@@H]1CN([C@H](C)CO)C(=O)c2cccc(NC(=O)c3cnccn3)c2O[C@H]1CN(C)Cc1ccncc1`, the cytotoxicity call is “inactive”.

For the compound `C[C@@H]1CCCCO[C@H](CN(C)C(=O)Nc2ccccc2)[C@H](C)CN([C@H](C)CO)C(=O)c2cc(NC(=O)c3ccncc3)ccc2O1`, the cytotoxicity call was “inactive”.

For `S=C(NCCCc1cnc[nH]1)NCCCN(Cc1ccc(Cl)c(Cl)c1)c1ccc(Br)cn1`, the cytotoxicity call is “active”.

Take `CCC(C(C)O)n1ncn(-c2ccc(N3CCN(c4ccc(OCC5COC(Cn6cncn6)(c6ccc(F)cc6F)C5)cc4)CC3)cc2)c1=O` (stereo not given): the cytotoxicity call is “active”.

As to `C[C@@H]1CN([C@@H](C)CO)C(=O)c2cc(NC(=O)NC3CCCCC3)ccc2O[C@@H](C)CCCCO[C@H]1CN(C)C(=O)c1ccccc1`, the cytotoxicity call was “inactive”.

Consider `C[C@@H]1CN([C@@H](C)CO)C(=O)CCCn2cc(nn2)CO[C@@H]1CN(C)C(=O)C1CC1`, for which the cytotoxicity call was “inactive”.

Regarding `CCS(=O)(=O)N1CCNCC1`, the cytotoxicity call is “inactive”.

`C=CCN1C(=O)[C@]2(O[C@H](CCn3cc(CCO)nn3)[C@@H]([Si](C)(C)c3ccc(OC)cc3)[C@@H]2C)c2cc(N3CCC3=O)ccc21`: the cytotoxicity call was “inactive”.

Regarding `C[C@H](CO)N1C[C@H](C)[C@H](CN(C)CC2CC2)Oc2cc(C#Cc3cccc(F)c3)ccc2S1(=O)=O`, the cytotoxicity call was “inactive”.

As to `CCCC#Cc1cnc2c(c1)C(=O)N([C@H](C)CO)C[C@H](C)[C@H](CN(C)S(=O)(=O)c1cccc(OC)c1)O2`, the cytotoxicity call was “inactive”.

On to `C[C@@H]1CN([C@H](C)CO)C(=O)Cc2cc(NC(=O)Cc3cn(C)c4ccccc34)ccc2O[C@@H]1CN(C)Cc1ccc(C(F)(F)F)cc1`, for which the cytotoxicity call is “active”.

For the compound `O=C(C[C@@H]1CC[C@@H]2[C@H](COC[C@H](O)CN2C(=O)c2ccccn2)O1)NC1CCC1`, the cytotoxicity call was “inactive”.

`CCS(=O)(=O)N1CC[C@]2(CC1)CN([C@H](CO)c1[nH]c3cc(ccc3c12)OC)S(=O)(=O)c1cn(cn1)C`: the cytotoxicity call was “inactive”.

Turning to `Cc1ccc(S(=O)(=O)N(C)C[C@@H]2OCCCC[C@H](C)Oc3ccc(NC(=O)Nc4ccc(F)cc4)cc3C(=O)N([C@H](C)CO)C[C@@H]2C)cc1`, the cytotoxicity call was “inactive”.

Take `C[C@@H]1CCCCO[C@H](CN(C)Cc2ccccc2)[C@H](C)CN([C@H](C)CO)C(=O)c2cc(NC(=O)Nc3cccc4ccccc34)ccc2O1`: the cytotoxicity call is “active”.

`COc1ccc(NC(=O)N(C)C[C@H]2Oc3c(NS(C)(=O)=O)cccc3C(=O)N([C@H](C)CO)C[C@H]2C)cc1`: the cytotoxicity call was “inactive”.

Consider `C[C@@H]1CN([C@H](C)CO)C(=O)c2cc(NS(=O)(=O)c3ccc(Cl)cc3)ccc2O[C@@H]1CN(C)Cc1ccc(C(=O)Nc2ccccc2N)cc1`, for which the cytotoxicity call is “inactive”.

Turning to `Cc1noc(C)c1NC(=O)Nc1cccc2c1O[C@H](CN(C)C(=O)NC(C)C)[C@H](C)CN([C@@H](C)CO)C2=O`, the cytotoxicity call was “inactive”.

As for `O=C(CN1CCOCC1)NCC[C@H]1CC[C@H](NC(=O)c2ccc3c(c2)OCO3)[C@H](CO)O1`, the cytotoxicity call is “inactive”.

For `COc1ccc(NC(=O)N(C)C[C@@H]2OCCCC[C@@H](C)Oc3ccc(NC(=O)C4CCCCC4)cc3C(=O)N([C@@H](C)CO)C[C@@H]2C)cc1`, the cytotoxicity call is “inactive”.

With `C[C@H]1CN([C@@H](C)CO)C(=O)Cc2cc(NC(=O)CCC(F)(F)F)ccc2O[C@@H]1CN(C)Cc1ccc(C(F)(F)F)cc1`, the cytotoxicity call is “inactive”.

In the case of `C[C@H](CO)N1C[C@H](C)[C@H](CN(C)C(=O)Nc2cccc3ccccc23)Oc2ccc(NS(=O)(=O)c3ccccc3)cc2C1=O`, the cytotoxicity call is “inactive”.

With `COc1ccc(S(=O)(=O)N(C)C[C@@H]2Oc3ncc(-c4ccncc4)cc3C(=O)N([C@H](C)CO)C[C@H]2C)cc1`, the cytotoxicity call was “inactive”.

With `C[C@@H]1CCCCO[C@H](CN(C)S(=O)(=O)c2cn(C)cn2)[C@H](C)CN([C@@H](C)CO)C(=O)c2cc(NC(=O)CCCN(C)C)ccc2O1`, the cytotoxicity call was “inactive”.

For the compound `C[C@@H]1CCCCO[C@H](CN(C)C(=O)Nc2ccc(F)cc2)[C@H](C)CN([C@@H](C)CO)C(=O)c2cc(NS(=O)(=O)c3ccc(Cl)cc3)ccc2O1`, the cytotoxicity call was “inactive”.

In the case of `COC(=O)C(CC#Cc1ccc2c(c1)[C@]1(C(=O)N2)[C@H](c2ccc(O)cc2)N2[C@H](c3ccccc3)[C@H](c3ccccc3)OC(=O)[C@H]2[C@@H]1C(=O)NC[C@H](O)c1ccccc1)C(=O)OC`, the cytotoxicity call is “inactive”.

For the compound `C[C@@H]1CN([C@H](C)CO)C(=O)c2cc(NC(=O)Nc3ccccc3)ccc2O[C@H]1CN(C)Cc1ccc(C(F)(F)F)cc1`, the cytotoxicity call was “active”.

As to `C[C@@H]1CCCCO[C@@H](CN(C)Cc2ccc(Cl)c(Cl)c2)[C@H](C)CN([C@@H](C)CO)C(=O)c2cc(NS(C)(=O)=O)ccc2O1`, the cytotoxicity call is “inactive”.

Consider `COc1ccc(S(=O)(=O)N(C)C[C@@H]2Oc3ccc(NC(=O)Cc4ccccc4)cc3CC(=O)N([C@H](C)CO)C[C@@H]2C)cc1`, for which the cytotoxicity call is “active”.

Regarding `COC(=O)[C@H](Cc1ccccc1)N1CC2=C[C@H](C3CC3)n3c(=O)n(C)c(=O)n3[C@@H]2[C@H]1[C@H](O)Cc1ccccc1`, the cytotoxicity call was “inactive”.

Consider `COc1ccc(S(=O)(=O)N(C)C[C@H]2Oc3ccc(NC(=O)Nc4cccc5ccccc45)cc3C(=O)N([C@H](C)CO)C[C@H]2C)cc1`, for which the cytotoxicity call was “inactive”.

On to `C[C@@H]1CN([C@H](C)CO)C(=O)c2cc(NC(=O)Cc3cn(C)c4ccccc34)ccc2O[C@@H]1CN(C)S(C)(=O)=O`, for which the cytotoxicity call was “inactive”.

`C[C@@H]1CN([C@H](C)CO)C(=O)c2cc(NS(=O)(=O)c3ccccc3)ccc2O[C@@H](C)CCCCO[C@H]1CN(C)C(=O)Nc1ccc(C(F)(F)F)cc1`: the cytotoxicity call is “inactive”.

Turning to `Cc1cc(C(=O)Nc2cccc3c2O[C@@H](CN(C)C(=O)Nc2ccc4c(c2)OCO4)[C@H](C)CN([C@H](C)CO)C3=O)n(C)n1`, the cytotoxicity call is “inactive”.

For the compound `C[C@@H]1CCCCO[C@@H](CN(C)S(=O)(=O)c2ccc(Cl)cc2)[C@H](C)CN([C@H](C)CO)C(=O)c2cc(NC(=O)Cc3ccccc3)ccc2O1`, the cytotoxicity call was “active”.

In the case of `C[C@@H]1C[C@H]1C(=O)O`, the cytotoxicity call is “inactive”.

`C[C@@H]1CN([C@H](C)CO)C(=O)Cc2cc(NC(=O)Cn3cnnn3)ccc2O[C@H]1CN(C)C(=O)NC1CCCCC1`: the cytotoxicity call is “inactive”.

As for `O=C(C[C@H]1C[C@H]2c3cc(NC(=O)c4ccc5c(c4)OCO5)ccc3O[C@H]2[C@@H](CO)O1)NCCc1ccccc1`, the cytotoxicity call is “inactive”.

Turning to `COCC#Cc1ccc2c(c1)O[C@@H](CN(C)C(=O)C1CCCCC1)[C@@H](C)CN([C@H](C)CO)S2(=O)=O`, the cytotoxicity call is “inactive”.
